Bioassay records deposited in PubChem by National Center for Advancing Translational Sciences (NCATS).
An excerpt weighted towards active compounds, which were near 9% of everything screened.
JMJD2A Tudor: inhibitors of human JMJD2A Tudor domain; AlphaScreen JMJD2A-Tudor / H3K4me3 peptide binding; Potency, µM (doses to about 114 µM), inactives show top-dose activity change, negative = inhibition, most hits filed as inhibitors; 390,000 tested, 4.4% active; note: % is set by controls: 0 for no effect and ±100 for the full control effect; nearly all actives have a fitted effect of over 50% in size
PLK1 PBD block: blocks phosphopeptide binding to human PLK1 polo-box domain; Potency, µM, without a hit: max response, negative = inhibition, hits mostly inhibitors; AID 720504; 360,000 tested, 2.8% active; Plk1 PBD binding of FITC phosphopeptide, fluorescence polarization; note: series mostly up to about 57 µM; % is set by controls: 0 for no effect and ±100 for the full control effect; nearly all actives have a fitted effect of over 65% in size
BAZ2B inh: BAZ2B (human) inhibition; AlphaScreen BAZ2B-H3K14Ac peptide displacement; Potency, µM (doses to about 114 µM), inactives show at the top dose activity change, negative = inhibition, actives largely listed as inhibitors; 360,000 tested, 4.4% active; AID 504333; note: % is set by controls: 0 for no effect and ±100 for the full control effect; nearly all actives have a fitted effect of over 60% in size
Target sequence (Q9UIF8 whole entry, looked up): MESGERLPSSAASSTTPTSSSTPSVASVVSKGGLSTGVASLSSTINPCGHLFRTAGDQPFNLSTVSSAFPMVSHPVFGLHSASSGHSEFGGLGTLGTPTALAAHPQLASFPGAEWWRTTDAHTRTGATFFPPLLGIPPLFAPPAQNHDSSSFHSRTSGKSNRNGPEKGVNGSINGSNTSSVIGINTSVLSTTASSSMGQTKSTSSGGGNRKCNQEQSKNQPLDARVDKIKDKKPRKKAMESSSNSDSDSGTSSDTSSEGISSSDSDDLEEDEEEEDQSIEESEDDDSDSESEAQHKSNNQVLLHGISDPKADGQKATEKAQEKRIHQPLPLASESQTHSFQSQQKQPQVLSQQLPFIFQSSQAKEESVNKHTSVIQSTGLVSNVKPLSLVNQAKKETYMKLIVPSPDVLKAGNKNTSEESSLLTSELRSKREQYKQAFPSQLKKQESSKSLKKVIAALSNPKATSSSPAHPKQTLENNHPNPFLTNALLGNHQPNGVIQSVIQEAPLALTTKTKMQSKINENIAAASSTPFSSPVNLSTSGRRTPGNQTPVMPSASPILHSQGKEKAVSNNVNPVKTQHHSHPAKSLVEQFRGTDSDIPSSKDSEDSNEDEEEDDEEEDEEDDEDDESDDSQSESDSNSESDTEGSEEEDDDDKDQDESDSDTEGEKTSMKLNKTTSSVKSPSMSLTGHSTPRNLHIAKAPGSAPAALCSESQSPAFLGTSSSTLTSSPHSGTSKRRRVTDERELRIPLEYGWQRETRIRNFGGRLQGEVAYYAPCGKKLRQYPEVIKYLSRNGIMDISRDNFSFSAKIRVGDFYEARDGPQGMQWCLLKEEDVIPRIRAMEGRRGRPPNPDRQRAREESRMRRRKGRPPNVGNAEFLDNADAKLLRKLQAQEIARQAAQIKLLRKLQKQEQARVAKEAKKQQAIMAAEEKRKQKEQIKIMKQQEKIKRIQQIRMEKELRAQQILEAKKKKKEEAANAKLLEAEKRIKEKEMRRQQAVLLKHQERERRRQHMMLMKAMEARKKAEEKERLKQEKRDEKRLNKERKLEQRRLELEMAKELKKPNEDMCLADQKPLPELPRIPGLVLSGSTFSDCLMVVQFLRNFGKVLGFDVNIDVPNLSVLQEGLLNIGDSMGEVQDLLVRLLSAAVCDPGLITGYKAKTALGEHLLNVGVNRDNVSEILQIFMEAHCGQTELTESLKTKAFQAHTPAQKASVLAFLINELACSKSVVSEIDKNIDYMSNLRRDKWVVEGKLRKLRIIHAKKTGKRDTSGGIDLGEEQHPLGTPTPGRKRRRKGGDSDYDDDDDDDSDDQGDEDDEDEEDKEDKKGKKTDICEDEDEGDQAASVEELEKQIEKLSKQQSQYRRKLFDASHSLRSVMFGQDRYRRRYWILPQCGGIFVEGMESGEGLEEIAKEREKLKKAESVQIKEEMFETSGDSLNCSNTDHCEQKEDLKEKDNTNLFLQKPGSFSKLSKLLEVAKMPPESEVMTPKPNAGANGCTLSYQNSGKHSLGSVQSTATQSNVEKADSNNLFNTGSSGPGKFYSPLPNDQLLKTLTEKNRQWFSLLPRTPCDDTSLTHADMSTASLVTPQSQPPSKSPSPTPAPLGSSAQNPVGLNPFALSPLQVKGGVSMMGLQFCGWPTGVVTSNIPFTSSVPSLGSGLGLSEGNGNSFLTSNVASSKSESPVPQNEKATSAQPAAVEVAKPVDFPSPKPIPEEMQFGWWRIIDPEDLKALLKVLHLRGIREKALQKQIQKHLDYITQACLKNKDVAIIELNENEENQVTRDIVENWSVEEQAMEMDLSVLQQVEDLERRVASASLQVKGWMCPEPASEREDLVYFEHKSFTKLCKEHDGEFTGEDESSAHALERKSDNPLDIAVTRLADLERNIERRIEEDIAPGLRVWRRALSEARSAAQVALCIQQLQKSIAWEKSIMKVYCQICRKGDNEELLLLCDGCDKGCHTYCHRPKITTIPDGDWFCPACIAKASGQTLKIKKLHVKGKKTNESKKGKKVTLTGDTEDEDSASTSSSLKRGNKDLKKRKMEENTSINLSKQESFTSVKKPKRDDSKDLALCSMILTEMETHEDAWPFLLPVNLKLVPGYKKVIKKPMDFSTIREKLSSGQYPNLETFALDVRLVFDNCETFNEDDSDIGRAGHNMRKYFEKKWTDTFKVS
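Protein-peptide AlphaScreen: BAZ2B 50 nM, b-H3K14Ac 50 nM, 1x PBS pH 7.4 + 0.01% Tween-20. Preincubation 30 min RT; cpd 30 min RT (top 110 uM); beads 20 min RT, light-protected.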
12-LOX inh: inhibitors of human 12S-lipoxygenase ALOX12; P18054; purified 12hLO, xylenol orange hydroperoxide absorbance; Potency, µM (titrated, usually from 108 µM), for the others: top-dose activity change, negative = inhibition, most hits filed as inhibitors; 580,000 tested, 1.1% active; note: % is set by controls: 0 for no effect and ±100 for the full control effect
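Purified human 12hLO (150 nM final) in 25 mM Hepes, 0.01% Triton X-100, pH 7.0 was preincubated 15 min at room temperature with compound. Then 40 uM arachidonic acid was added, 30 min. Hydroperoxide was read by Fe-XO absorbance ratio 573/405 nm.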
HP1b chromo inh: inhibitors of HP1-beta chromodomain binding to methylated histone tails. P83916. 390,000 tested, 0.56% active. Potency, µM (highest dose often 114 µM), for the others: top-dose activity change, negative = inhibition, actives largely listed as inhibitors. AlphaScreen HP1-beta / biotin-H3K9me3 peptide binding; note: nearly all actives have a fitted effect of over 70% in size
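AlphaScreen: HP1-beta (50 nM) preformed 30 min with biotin-H3(1-18)K9me3 peptide (50 nM) in PBS pH 7.4, 0.01% Tween-20. Compound added for 30 min at RT, then streptavidin donor/nickel chelate acceptor beads (10 ug/mL) for 30 min.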
G9a inh: inhibitors of human histone lysine methyltransferase G9a; G9a H3K9 monomethylation, AlphaScreen, 2 h; Potency, µM (highest dose often 102 µM), for inactives: top-dose activity, negative = inhibition, actives largely listed as inhibitors; 350,000 tested, 8.8% active; AID 504332; note: % is set by controls: 0 for no effect and ±100 for the full control effect; nearly all actives have a fitted effect of over 75% in size
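Readings reflect AlphaScreen signal from monomethyl-H3K9 antibody detection. HMT at 20 nM; substrate b-H3K9 500 nM; cofactor SAM 20 uM; 2 h RT reaction; compounds tested as titrations in qHTS with 15 min preincubation.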
* = called active by the depositor; ? = inconclusive; nt = not tested or not shown; [ ] = dose if it differs, or a comment. Calls come from the whole dose curve; as a rule, active = well fitted curve in the direction sought with a large enough effect; inconclusive = small, poorly fitted or top-dose-only effect, or another doubt; inactive = no such curve, though single readings can be large; an effect the other way counts as inactive or inconclusive. Potency is the fitted concentration of half-maximal effect.

SMILES	JMJD2A Tudor	PLK1 PBD block	BAZ2B inh	12-LOX inh	HP1b chromo inh	G9a inh
COc1ccc(C(C)NC(=O)Cn2c(C)cc3nc4n(c(=O)c32)CCCC4)cc1 (stereo not drawn)	nt	nt	nt	50µM*	nt	nt
Cc1ccc(/C=N/Nc2ccc3ccccc3n2)o1	?	1%	?	-25%	-24%	-46%
CC(C)(C)c1cc(-c2n[nH]c(=S)n2-c2ccc(Cl)cc2)n[nH]1	40µM*	30µM*	?	?	-12%	?
CCCCCC1NC(=O)NC1CCCCCC(=O)O (stereo not drawn)	-10%	0%	1%	-24%	41%	1%[12.7 µM]
COc1ccc(Nc2nc(OC)nc(N3CCN(c4ccc(OC)cc4)CC3)n2)cc1	-28%	-1%	-17%	?	27%	?
O=C(NC(=S)NNC(=O)c1cccs1)c1ccccc1	-18%	-28%	6%	?	11%	8.9µM*
CC(C)(C)OC(=O)N1CCC(c2c(C(=O)N3CCOCC3)cnn2-c2ccccc2Cl)CC1	-11%	nt	11%[57.1 µM]	3%	-1%	-27%[59 µM]
COC(=O)c1ccc(CNC(=O)CSc2nc3ccccc3[nH]2)cc1	2%	-14%	-2%	-10%	20%	40µM*
CCOC(=O)c1ccc(S(=O)(=O)Nc2ccc(N3CCOCC3)cc2)cc1	-23%	-4%	-24%	-12%	0%	79µM*
CC(=O)Nc1ccc(C(=O)OCC(=O)N2CCCC2)cc1	-3%	-1%	9%	-6%	26%	-7%
CCOC(=O)N1CCN(C(=O)c2cn(C)c(=O)c3c2c2ccccc2n3C)CC1	-6%	-5%	-1%	7%	40%	-34%[59 µM]
Cc1ccc(NC(=S)NNC(=S)NC2CCCCC2)cc1	?	-20%	-14%	?	-14%	?
c1ccc2c(c1)ccc1n[nH]nc12	nt	nt	nt	-25%	nt	nt
CC(=O)Nc1ccc2nc(NC(=O)c3cccs3)sc2c1	-10%	-10%	-26%	-3%	35%	45µM*
O=C1c2ccc([N+](=O)[O-])cc2C(=O)N1c1ccc([N+](=O)[O-])cn1	-20%	-8%	nt	?	41%	nt
C#CCOCCOCCOCCNc1nc(N2CCN(C(=O)C(Cc3cc4ccccc4[nH]3)n3cc(C(N)C(C)CC)nn3)CC2)nc(N2CCN(C(=O)C(Cc3cc4ccccc4[nH]3)n3cc(C(N)C(C)CC)nn3)CC2)n1 (stereo not drawn)	28µM*	-6%	28µM*	nt	?	-103%[59 µM]
CCOC(=O)C(=NCCCN(C)C)NNc1ccc(Br)cc1	-11%	-23%	4%	?	-3%	7.1µM*
CCN(CC)c1ccc(CNc2ccc3c(c2)ncn3C(C)(C)C)cc1	14µM*	-1%	11µM*	0%	?	14µM*
C=CCn1c(SCC(=O)Nc2ccc(-c3nc4ccc(C)cc4s3)cc2)nnc1-c1ccncc1	-23%	-6%	7%	-18%	18%	44%[59 µM]
CC1(C(=O)O)CCCN(C(=O)c2cc3ccccc3s2)C1 (stereo not drawn)	nt	-6%	nt	-2%	nt	nt
CC1(C(=O)CSc2nc3ccccc3[nH]2)CCC(=O)O1 (stereo not drawn)	-14%	-23%	-5%	-1%	9%	?
COc1ccc(-c2ccc(SCC(=O)Nc3nccs3)nn2)cc1OC	?	-6%	-36%	-4%	70%	4%
O=C(N/N=C/c1ccncc1)c1cccc(S(=O)(=O)Nc2ccc(Cl)cc2)c1	-14%[11.4 µM]	-19%	20µM*	-5%	54%	-33%[59 µM]
Oc1c(C(Nc2ccccn2)c2ccccc2F)ccc2cccnc12 (stereo not drawn)	14µM*	nt	20µM*	1%	12%	?
Cc1cc(NCCOCCO)n2c(nc3ccccc32)c1C#N	1%	-8%	9%	0%	0%	56%
SMILES	JMJD2A Tudor	PLK1 PBD block	BAZ2B inh	12-LOX inh	HP1b chromo inh	G9a inh
CCc1cc(=O)oc2c(CN3CCCC3)c(O)c(Cl)cc12	-12%	-4%	0%	0%	4%	16%[12.7 µM]
Cc1onc(-c2c(F)cccc2Cl)c1C(=O)NC(=S)Nc1c(C)n(C)n(-c2ccccc2)c1=O	-14%	-2%	?	2%	23%	32µM*
COc1ccc2c(C)c(CCC(=O)NCc3ccccc3Cl)c(=O)oc2c1C	-16%	nt	-2%	-21%	32%	4%[59 µM]
CCN1CCN(c2cc(=O)n(C3CCCCC3)c(=O)[nH]2)CC1	8%	-4%	11%	11%[57.4 µM]	58%	50µM*
COc1ccccc1N1C(=O)C2C(c3ccccc3F)NN(C(=O)c3ccc(C)cc3)C2C1=O (stereo not drawn)	-16%	-8%	-3%	7%[57.4 µM]	35%	20µM*
O=C(CN(Cc1cccs1)C1CC1)NCC1CCCO1 (stereo not drawn)	nt	nt	nt	-3%	nt	nt
Nc1cc(Cc2ccccc2)ccc1O	3.2µM*	-5%	nt	5.6µM*	45µM*	nt
S=C(NCCN1CCCCC1)Nc1ccc(Br)cc1	-15%	-9%	-4%	?	13%	?
Nc1n[nH]c2cc(=O)n(-c3ccc(Cl)cc3)nc12	-9%	-24%	-10%	-22%	44%	45µM*
CN1CCN(c2nc3c(c(=O)[nH]2)CCN(Cc2ccc(Br)o2)CC3)CC1	nt	nt	nt	31%	nt	nt
Cc1ccc(NC(=O)CCCN2C(=O)c3cccc4cccc(c34)C2=O)cc1	79µM*	27µM*	0%	-24%	0%	46%[59 µM]
N#CC1=C(N)N=C(SCc2cccc3ccccc23)C(C(N)=O)C12CCCCC2 (stereo not drawn)	56µM*	-3%	?	-6%	-34%	45µM*
C#CCOCCOCCOCCNc1nc(N2CCN(C(=O)C([C@@H](C)O)n3cc([C@@H](N)CCCCN)nn3)CC2)nc(N2CCN(C(=O)[C@H](CC(N)=O)n3cc([C@@H](N)C(C)C)nn3)CC2)n1 (stereo partly drawn)	?	-5%	nt	-2%	18%	nt
O=C(c1ccccc1)N1CCC2(CC1)NCCc1c2[nH]c2ccccc12	nt	nt	nt	33%	nt	nt
CC1Cc2cc(/C(O)=C3/C(=O)C(=O)N(CCCn4ccnc4)C3c3ccc([N+](=O)[O-])cc3)ccc2O1 (stereo not drawn)	?	-4%	nt	7%	-5%	nt
O=C1CCC(=O)N1c1ccc(NC2CCN(Cc3ccccc3)CC2)c([N+](=O)[O-])c1	-25%	-6%	0%	-11%	-2%[57 µM]	12%
CSc1cccc(N2C(=O)N(Cc3ccc([N+](=O)[O-])cc3)c3ccccc3S2(=O)=O)c1	-24%	nt	-15%	-14%	22%	-25%[59 µM]
Cc1ccc(C)c(NCC(O)c2ccccc2)c1 (stereo not drawn)	-16%	3%	-33%	0%	3%	71µM*
CCCCc1nc(-c2ccc(-c3ccc(C)cc3)nc2OC)no1	nt	nt	nt	-2%	nt	nt
COc1ccc(/C=N/O)cc1O	nt	nt	nt	16%	nt	nt
Cc1cc(C)c2c(=O)n(CC(=O)N3CCC(N4CCCCC4)CC3)sc2n1	3.2µM*	3µM*	3%	0%	3.5µM*	1µM*
COc1ccc(-c2oc(NC(C)=O)c(C#N)c2-c2ccc(OC)cc2)cc1	?	32%	-32%	-41%	-9%	?
O=C1CN(C(=O)CNCc2ccc(Cl)cc2)c2ccccc2N1	10µM*	-10%	71µM*	?	?	25µM*
